Test results taken from PubChem BioAssay.
Values joined by “and” are separate entries in the source; they are usually repeats but may differ in a detail not shown here. Identical values can stand only once. Results filed as inconclusive are left out. For part of these data: Entries with a potency or affinity are not part of this list. The source holds several records for some structures; these can differ, active in one and inactive in another. Active and inactive are the calls of the source.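 The calls were made as follows, unless noted: active = at least 20% inhibition of 6-phosphogluconate dehydrogenase activity; inactive = the rest.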

Assays:
[1] = polyglutamine-triggered caspase-3 activation inhibitors, cell-based (AID 1583); conditions: polyglutamine-induced caspase-3 activation, cell assay; stronger effect = higher value;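 tested at 10 µM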
[2] = suppressors of polyQ aggregation in yeast, 75Q-TubU reporter (AID 1593); conditions: Yeast 75Q polyglutamine aggregation reporter
[3] = rescue of polyQ-huntingtin neuronal dysfunction in worms, whole organism, C. elegans mechanosensory neurons, N-terminal huntingtin (AID 1599); conditions: touch response, stronger effect = higher value
[4] = inhibitors of mitochondrial cytochrome c release, biochemical, purified mitochondria (AID 1603); conditions: stronger effect = lower value;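 also: mouse liver mitochondria challenged with calcium chloride; signal normalized to the plate average as 100%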
[5] = inhibitors of polyQ protein aggregation (AID 1604); conditions: polyglutamine-induced protein aggregation inhibition assay; stronger effect = higher value; tested at 2.5 µM
[6] = enhancers of glutamate uptake in motor neurons, MN-1 cell line (AID 1612); conditions: MN-1 motor neuron cells, stronger effect = higher value;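 also: tested at 1 µM final; 0% = mean of DMSO vehicle wells on each plate; positive means more glutamate uptake than control and negative means less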
[7] = suppressors of polyglutamine aggregation in yeast, 75Q-TubH (AID 1616); conditions: S. cerevisiae 75Q-TubH polyglutamine aggregation suppression; stronger effect = higher value
[8] = liver-stage malaria parasite growth inhibition, primary screen, cell-based, HepG2, luciferase luminescence, HepG2 viability (AID 624349; in the data active = parasite load remaining mostly below about 12%, no sharp cut-off; inactive = mostly above about 10%;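 also: 100% = mean of DMSO negative control wells on the same plate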); conditions: P. berghei liver stage in HepG2, luciferase luminescence, concentration not given here; parasite load remaining: stronger effect = lower value; viability: measured here: HepG2 viability without parasites
[9] = biological target: 6-phosphogluconate dehydrogenase, decarboxylating (Homo sapiens) (UniProt P52209); test: 6PGD enzyme inhibitors, primary screen, biochemical, human, recombinant enzyme, NADPH absorbance (AID 1159550); conditions: recombinant 6PGD, NADPH absorbance 341 nm; at 10 µM; stronger effect = higher value
Chain of 6-phosphogluconate dehydrogenase, decarboxylating (Homo sapiens) (P52209 whole entry, looked up): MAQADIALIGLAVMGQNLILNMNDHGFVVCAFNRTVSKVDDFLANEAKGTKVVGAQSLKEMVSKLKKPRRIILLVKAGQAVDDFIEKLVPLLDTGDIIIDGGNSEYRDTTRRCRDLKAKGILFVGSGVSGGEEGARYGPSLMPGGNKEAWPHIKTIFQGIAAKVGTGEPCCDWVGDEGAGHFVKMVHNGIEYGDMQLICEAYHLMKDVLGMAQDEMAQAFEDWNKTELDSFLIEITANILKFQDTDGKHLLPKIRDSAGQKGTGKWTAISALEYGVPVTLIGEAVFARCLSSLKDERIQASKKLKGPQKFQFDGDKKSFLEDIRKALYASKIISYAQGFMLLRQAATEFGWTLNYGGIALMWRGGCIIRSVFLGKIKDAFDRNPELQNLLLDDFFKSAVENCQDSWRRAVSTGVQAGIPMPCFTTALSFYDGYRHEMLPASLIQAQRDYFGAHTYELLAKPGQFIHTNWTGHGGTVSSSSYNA

[10] = growth inhibition of DIPG glioma cells, dose response, cell-based, SU-DIPG-XIII, MIPE4.0, CellTiter-Glo, qHTS (AID 1347061; cut-off not given, nearly all actives have AC50 up to about 37 µM;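 also: cells exposed to compound for 48 hours before readout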); conditions: SU-DIPG-XIII viability, CellTiter-Glo ATP luminescence
[11] = growth inhibition of DIPG glioma cells, dose response, cell-based, JHH-DIPG-1, MIPE4.0, CellTiter-Glo, qHTS (AID 1347062; cut-off not given, nearly all actives have AC50 up to about 27 µM;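 as to AC50: cells exposed to compound for two days before readout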); conditions: JHH-DIPG-1 viability, CellTiter-Glo ATP luminescence
[12] = growth inhibition of DIPG glioma cells, dose response, cell-based, SU-DIPG-IV, MIPE4.0, CellTiter-Glo, qHTS (AID 1347063; cut-off not given, nearly all actives have AC50 up to about 30 µM;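 also: compound exposure lasted 48 hours before the viability readout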); conditions: SU-DIPG-IV viability, CellTiter-Glo ATP luminescence
[13] = JHH-DIPG-1 glioma cell viability, MIPE5.0 library, CellTiter-Glo luminescence, qHTS (AID 1347067; cut-off not given, nearly all actives have AC50 up to about 26 µM;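 also: cells exposed to compound for 48 hours before readout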); conditions: JHH-DIPG-1 glioma viability, CellTiter-Glo ATP luminescence
[14] = survival rescue of mitochondrial mutant cells in low glucose, primary screen, MELAS cybrids, Rieske KO mouse fibroblasts, CellTiter-Glo (AID 1508586;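 active = mean z-score across replicates of 1.96 or higher in either the MELAS or the Rieske mutant cell line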;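 also: z relative to plate mean and SD of compound and empty wells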)
[15] = biological target: Mitogen-activated protein kinase 7 (Homo sapiens) (UniProt Q13164); test: ERK5 transactivation activators in reporter cells, primary screen, cell-based, HTS (AID 1508626;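 active = luciferase signal above three times the same-plate solvent-only control wells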;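 also: luciferase driven by Gal4-ERK5 fusion binding five Gal4 sites before minimal TATA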); conditions: HeLa Gal4-ERK5 transactivation, 18 h, at 5 µM, stronger effect = higher value
Chain of Mitogen-activated protein kinase 7 (Homo sapiens) (Q13164 whole entry, looked up, the tested form may be a part): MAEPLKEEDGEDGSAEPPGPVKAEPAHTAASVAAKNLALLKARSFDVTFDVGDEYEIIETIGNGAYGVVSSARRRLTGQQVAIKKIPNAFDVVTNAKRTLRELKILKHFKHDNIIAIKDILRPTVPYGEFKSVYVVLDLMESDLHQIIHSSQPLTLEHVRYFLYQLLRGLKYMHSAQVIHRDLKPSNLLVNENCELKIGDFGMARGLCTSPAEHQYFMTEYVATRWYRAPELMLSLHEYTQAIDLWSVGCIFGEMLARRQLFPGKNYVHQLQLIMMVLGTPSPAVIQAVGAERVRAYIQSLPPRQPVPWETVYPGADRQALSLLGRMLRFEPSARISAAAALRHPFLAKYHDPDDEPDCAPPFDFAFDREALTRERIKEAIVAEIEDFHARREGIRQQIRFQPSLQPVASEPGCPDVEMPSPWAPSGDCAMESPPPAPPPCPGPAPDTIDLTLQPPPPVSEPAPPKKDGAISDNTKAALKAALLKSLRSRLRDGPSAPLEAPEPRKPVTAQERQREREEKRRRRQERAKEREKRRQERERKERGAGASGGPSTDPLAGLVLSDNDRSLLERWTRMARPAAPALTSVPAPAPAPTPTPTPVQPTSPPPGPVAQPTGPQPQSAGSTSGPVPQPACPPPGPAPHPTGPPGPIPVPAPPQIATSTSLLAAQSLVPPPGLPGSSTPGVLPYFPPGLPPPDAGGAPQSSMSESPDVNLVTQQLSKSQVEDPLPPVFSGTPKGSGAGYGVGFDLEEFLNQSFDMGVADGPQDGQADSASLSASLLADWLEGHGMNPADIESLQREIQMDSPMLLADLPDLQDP

[16] = viability rescue of complex I mutant cybrids, primary screen, cell-based, galactose medium, ATP luminescence (AID 1645843;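 active = z-score of at least 1.8 in each of two replicates, scored against plate mean and spread of sample wells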;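 also: positive z means more ATP and so rescue of galactose-driven cybrid death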); conditions: complex I mutant cybrid cells, 72 h, stronger effect = higher value
[17] = sensitizers of A549 cells to miR-34 induction, primary screen, imaging, A549 dox-inducible miR-34, nuclei and caspase counts (AID 1347080;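 active = compounds whose cell count with miR-34 switched on is under 0.7 times the count with it off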); conditions: A549 miR-34 inducible, Hoechst nuclei count, 48 h
[18] = differential killing of epithelial or mesenchymal cells, primary screen, imaging, PC-3E GFP, TEM4-18 mCherry, co-culture (AID 1345086;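 active = compounds killing one labelled cell type while sparing the other, by normalised counts and ratio limits, not self-fluorescent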;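 as to all read-outs here: cells exposed to compound for 72 h before imaging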;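 as to red/green cell ratio (normalised): normalised mesenchymal count divided by normalised epithelial count so high means epithelial killing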); conditions: imaging cell counts, at 1 µM; for red/green cell ratio (normalised): actives lie on both sides, counts scaled to control wells, 1 = unselective
[19] = biological target: NAD(+) hydrolase SARM1 (Homo sapiens) (UniProt Q6SZW1); test: SARM1 TIR NADase inhibitors, cell lysate, NAD-Glo luminescence (AID 1508614;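 active = compound whose remaining NAD level is above about 45 nM, limit read from the data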;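 also: higher remaining NAD means stronger inhibition of SARM1 NADase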); conditions: SAM-TIR HEK293T lysate NADase, at 1 µM, stronger effect = higher value
Chain of NAD(+) hydrolase SARM1 (Homo sapiens) (Q6SZW1 whole entry, looked up): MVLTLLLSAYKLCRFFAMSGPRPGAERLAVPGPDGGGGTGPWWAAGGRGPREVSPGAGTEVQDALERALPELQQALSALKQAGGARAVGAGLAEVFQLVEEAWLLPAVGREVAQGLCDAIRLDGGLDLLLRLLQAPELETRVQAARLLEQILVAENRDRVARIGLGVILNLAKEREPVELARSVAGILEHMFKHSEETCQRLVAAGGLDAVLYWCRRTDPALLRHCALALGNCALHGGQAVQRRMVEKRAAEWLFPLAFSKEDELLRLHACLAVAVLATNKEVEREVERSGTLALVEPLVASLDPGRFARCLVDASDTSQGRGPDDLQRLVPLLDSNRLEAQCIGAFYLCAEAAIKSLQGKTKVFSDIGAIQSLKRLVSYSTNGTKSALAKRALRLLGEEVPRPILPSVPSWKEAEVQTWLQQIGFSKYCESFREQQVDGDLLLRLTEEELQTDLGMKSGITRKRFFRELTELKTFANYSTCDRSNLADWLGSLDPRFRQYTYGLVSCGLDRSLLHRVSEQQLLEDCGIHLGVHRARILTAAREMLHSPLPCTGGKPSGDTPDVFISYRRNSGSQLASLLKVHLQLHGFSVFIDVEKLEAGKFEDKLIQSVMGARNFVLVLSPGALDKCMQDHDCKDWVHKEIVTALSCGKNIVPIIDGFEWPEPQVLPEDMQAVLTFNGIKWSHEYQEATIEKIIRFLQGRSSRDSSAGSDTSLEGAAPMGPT

[20] = ICB984 medulloblastoma cell growth inhibition, synergistic combos for chromothripsis tumors, cisplatin or BGB combos (AID 1671451; call rule not given here;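 also: cells exposed for 96 hours before readout; 0% = vehicle DMSO and 100% = killing by high DMSO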); conditions: ICB984 medulloblastoma cells, drug combinations, stronger effect = higher value
[21] = MELAS cybrid survival, CellTiter-Glo 48 h, stronger effect = higher value
[22] = Rieske KO mouse fibroblast survival, CellTiter-Glo 72 h
[23] = stronger effect = lower value, cell number ratio, induced over uninduced
[24] = measured here: relative caspase fold change +Dox/-Dox
[25] = measured here: total cells with miR-34 induction, stronger effect = lower value
[26] = measured here: total cells without miR-34 induction
[27] = measured here: epithelial PC-3E GFP cell survival
[28] = measured here: mesenchymal TEM4-18 mCherry cell survival

O=c1c(-c2ccc(O)cc2)coc2cc(O)ccc12
inhibition [1]: -30.4% | score [2]: 1 | rescue above control [3]: 2.42 | cytochrome c release ratio [4]: 0.87 | inhibition of aggregation [5]: 27.9% | glutamate uptake change [6]: 12% | aggregation suppression score [7]: 1.43 | parasite load remaining [8]: 225% (inactive) | viability [8]: 94.2% | inhibition [9]: 6.36% (inactive) | outcome [10]: inactive | outcome [11]: inactive | outcome [12]: inactive | outcome [13]: inactive | z-score [14, 21]: -0.189 (inactive) | z-score [14, 22]: -0.724 | luciferase signal [15]: 120 AU (inactive) | z-score [16]: 0.775 (inactive) and 0.485 (inactive)

C[C@@]12C(=O)OC(=O)[C@]1(C)[C@H]1CC[C@@H]2O1
parasite load remaining [8]: -0.2% (inactive) | viability [8]: 9.1% | inhibition [9]: -26.6% (inactive) | AC50 [13]: 2350 nM (active) | fold change [17, 23]: 0.592 (active) and 1.01 (inactive) | fold change [17, 24]: 2.6 and 1.41 | cell count [17, 25]: 223 and 535 | cell count [17, 26]: 376 and 530 | luciferase signal [15]: 52 AU (inactive) | z-score [16]: -0.755 (inactive)

O=C1c2ccc(O)c(O)c2C(=O)c2c(O)ccc(O)c21
inhibition [1]: -8.08% | score [2]: 1.47 | cytochrome c release ratio [4]: 0.18 | inhibition of aggregation [5]: 38.2% | glutamate uptake change [6]: 32% | aggregation suppression score [7]: 0.505 | inhibition [9]: 4.26% (inactive) | red/green cell ratio (normalised) [18]: 1.12 (inactive) | normalised cell number [18, 27]: 0.82 | normalised cell number [18, 28]: 0.92 | luciferase signal [15]: 76 AU (inactive)

CC(C)c1c(O)c(-c2cc3c(c(C(C)C)c2O)CCC2C(C)(C)CCC[C@]32C)cc2c1CCC1C(C)(C)CCC[C@]21C (some centres undefined)
inhibition [9]: -2.25% (inactive) | red/green cell ratio (normalised) [18]: 1 (inactive) | normalised cell number [18, 27]: 1.03 | normalised cell number [18, 28]: 1.03 | luciferase signal [15]: 40 AU (inactive)

O=c1[nH]c2cc(Cl)c(Cl)cc2[nH]c1=O
inhibition [9]: 1.1% (inactive) | red/green cell ratio (normalised) [18]: 1.09 (inactive) | normalised cell number [18, 27]: 0.94 | normalised cell number [18, 28]: 1.02 | luciferase signal [15]: 40 AU (inactive)

CCCC(=O)Nc1ncnc2c1ncn2[C@@H]1O[C@@H]2COP(=O)(O)O[C@H]2[C@H]1OC(=O)CCC
inhibition [9]: 10.5% (inactive) | fold change [17, 23]: 1.04 (inactive) and 0.902 (inactive) | fold change [17, 24]: 0.758 and 0.739 | cell count [17, 25]: 5610 and 9020 | cell count [17, 26]: 5380 and 10000 | remaining NAD [19]: 10 nM (inactive) | luciferase signal [15]: 68 AU (inactive) | z-score [16]: 0.335 (inactive)

O=C1C=CC(=C(c2ccc(O)cc2)c2ccc(O)cc2)C=C1
inhibition [1]: 28.5% | score [2]: 1.1 | rescue above control [3]: -3.26 | cytochrome c release ratio [4]: 1.26 | inhibition of aggregation [5]: 83.1% | glutamate uptake change [6]: -0.24% | aggregation suppression score [7]: 1.13 | inhibition [9]: 7.03% (inactive) | red/green cell ratio (normalised) [18]: 0.79 (inactive) | normalised cell number [18, 27]: 1.03 | normalised cell number [18, 28]: 0.82 | luciferase signal [15]: 148 AU (inactive)

O=C(O)c1cc([N+](=O)[O-])ccc1NCCCc1ccccc1
inhibition [1]: 58.5% | score [2]: 0.73 | rescue above control [3]: 1.37 | cytochrome c release ratio [4]: 0.78 | inhibition of aggregation [5]: 4.16% | glutamate uptake change [6]: 5.28% | aggregation suppression score [7]: 0.265 | inhibition [9]: 11.2% (inactive) | fold change [17, 23]: 1.03 (inactive) and 0.858 (inactive) and 0.935 (inactive) | fold change [17, 24]: 1.22 and 0.934 and 0.883 | cell count [17, 25]: 10800 and 5570 and 8160 | cell count [17, 26]: 10500 and 6480 and 8730 | z-score [16]: 0.305 (inactive) and -0.425 (inactive)

CCN1CCCC1CNC(=O)c1cc(S(N)(=O)=O)ccc1OC (centres undefined)
inhibition [1]: 17.6% | score [2]: 1.43 | rescue above control [3]: 3.11 | cytochrome c release ratio [4]: 0.88 | inhibition of aggregation [5]: 59.1% | glutamate uptake change [6]: -6.59% | aggregation suppression score [7]: 1.43 | parasite load remaining [8]: 39.8% (inactive) and 78.3% (inactive) | viability [8]: 52.6% and 93.4% | inhibition [9]: -9.64% (inactive) | outcome [10]: inactive | outcome [11]: inactive | z-score [14, 21]: -0.0383 (inactive) and -0.359 (inactive) | z-score [14, 22]: 0.0677 and 0.0684 | remaining NAD [19]: 10 nM (inactive) | luciferase signal [15]: 56 AU (inactive) | z-score [16]: 0.32 (inactive) and 0.4 (inactive) and 0.185 (inactive)

O=C(O)c1cc2ccccc2[nH]1
parasite load remaining [8]: 53.6% (inactive) | viability [8]: 75.3% | inhibition [9]: 0.53% (inactive) | red/green cell ratio (normalised) [18]: 1.04 (inactive) | normalised cell number [18, 27]: 0.91 | normalised cell number [18, 28]: 0.95 | luciferase signal [15]: 36 AU (inactive)

C=CC1=C(C)/C(=C/c2[nH]c(Cc3[nH]c(/C=C4\NC(=O)C(C)=C4C=C)c(C)c3CCC(=O)O)c(CCC(=O)O)c2C)NC1=O
inhibition [9]: 2.22% (inactive) | red/green cell ratio (normalised) [18]: 0.85 (inactive) | normalised cell number [18, 27]: 1.14 | normalised cell number [18, 28]: 0.97 | luciferase signal [15]: 60 AU (inactive)

COc1cc2c(cc1OC)C(=O)OC2
inhibition [9]: 7.46% (inactive) | red/green cell ratio (normalised) [18]: 0.97 (inactive) | normalised cell number [18, 27]: 0.96 | normalised cell number [18, 28]: 0.94 | luciferase signal [15]: 160 AU (inactive)

CC[C@@]1(O)C[C@H](O[C@H]2C[C@H](N(C)C)[C@H](O[C@H]3C[C@H](O)[C@H](O[C@H]4CCC(=O)[C@H](C)O4)[C@H](C)O3)[C@H](C)O2)c2c(cc3c(c2O)C(=O)c2c(O)cccc2C3=O)[C@H]1C(=O)OC
parasite load remaining [8]: -0.835% (inactive) | viability [8]: 14.5% | inhibition [9]: 13.5% (inactive) | AC50 [11]: 332 nM (active) | AC50 [12]: 469 nM (active) | AC50 [13]: 11800 nM (active) | fold change [17, 23]: 1.94 (inactive) | fold change [17, 24]: 0.972 | cell count [17, 25]: 1190 | cell count [17, 26]: 612 | z-score [14, 21]: 0.116 | z-score [14, 22]: 2.56 | z-score [16]: -1.88 (inactive)

CCC[C@@H]1C[C@@H](C(=O)N[C@@H]([C@H]2O[C@H](SC)[C@H](O)[C@@H](O)[C@H]2O)[C@H](C)Cl)N(C)C1
parasite load remaining [8]: 69.6% (inactive) and 41% (inactive) | viability [8]: 232% and 102% | inhibition [9]: 8.56% (inactive) | outcome [13]: inactive | fold change [17, 23]: 0.93 (inactive) and 0.912 (inactive) | fold change [17, 24]: 1.22 and 1 | cell count [17, 25]: 9830 and 9930 | cell count [17, 26]: 10600 and 10900 | z-score [14, 21]: -0.831 (inactive) and -0.519 (inactive) | z-score [14, 22]: -0.0935 and -0.00307 | remaining NAD [19]: 10 nM (inactive) | luciferase signal [15]: 136 AU (inactive) | z-score [16]: -0.225 (inactive) and 0.615 (inactive)

COc1cc(NS(C)(=O)=O)ccc1Nc1c2ccccc2nc2ccccc12
inhibition [9]: -14.7% (inactive) | AC50 [13]: 16600 nM (active) | fold change [17, 23]: 0.846 (inactive) | fold change [17, 24]: 1.94 | cell count [17, 25]: 867 | cell count [17, 26]: 1020 | remaining NAD [19]: 10 nM (inactive) | luciferase signal [15]: 52 AU (inactive) | z-score [16]: -1.31 (inactive) | inhibition ([20]; BGB IC20 combo, at 0.005 µM): -6.17% and -3.09% | inhibition ([20]; BGB IC40 combo, at 0.005 µM): 3.68% and -48.5% | inhibition ([20]; BGB IC40 combo, at 0.05 µM): 39.5% and 18.4% | inhibition ([20]; at 0.5 µM): -24.7% (inactive) and -27.8% (inactive) | inhibition ([20]; cisplatin combo, at 0.05 µM): 39.5% and 15.2% | inhibition ([20]; cisplatin combo, at 0.5 µM): -38.9% and -24.5% | inhibition ([20]; cisplatin combo, at 5 µM): -5% and -33% | inhibition ([20]; measured here: 5 uM single agent, at 5 µM): 3.59% and -0.607%
